According to PubChem BioAssay (Tox21):
Records with an inconclusive call do not appear. Calls of active or inactive are those of the source. Unless noted, calls follow the shape of the dose curve; as a rule, active = well fitted curve in the direction sought with a large enough effect in the repeat runs; inconclusive = weak or mixed curves; inactive = no such curve, though single readings can be large; an effect the other way counts as inactive or inconclusive.

Experiments:
[1] = qHTS assay to identify small molecule antagonists of the TGF-beta/Smad signaling pathway - cell viability counter screen (AID 1346824); also: nearly all actives have a fitted effect of over 50% in size
Method in brief: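 SBE-bla HEK 293T cells, incubated overnight, then compound plus 0.25 ng/mL TGF-beta1 (stock added) for 5 hr at 37 C. Viability was read in the same wells by CellTiter-Glo luminescence after 30 min at room temperature.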

[2] = qHTS assay to identify small molecule agonists of the TGF-beta/Smad signaling pathway - cell viability counter screen (AID 1346829); also: top concentration of the series differs between compounds; nearly all actives have a fitted effect of over 45% in size
Method in brief: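 Luminescence from CellTiter-Glo, read after a 30 min room-temperature incubation, gives cell viability of SBE-bla HEK 293T cells treated 5 hr with compounds at 37 C.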

[3] = qHTS assay to identify small molecule agonists of the TGF-beta/Smad signaling pathway (AID 1346859; active = well fitted activation curve with a large enough effect in the signal ratio in the repeat runs, not every such curve was filed as active; the % refers to the signal ratio; also: series mostly up to about 77 µM)
Method in brief: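 HEK 293T cells stably carrying a beta-lactamase reporter driven by the Smad binding element were seeded overnight, exposed to DMSO-dissolved compounds for 5 hr at 37 C, 5% CO2, then loaded with FRET substrate for 2 hr at room temperature.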

[4] = Human pregnane X receptor (PXR) small molecule agonists, qHTS cell viability counter screen (AID 1346977); also: nearly all actives have a fitted effect of over 50% in size
Method in brief: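 PXR-Luc HepG2 cells in medium with 5% charcoal-stripped FBS were pre-incubated 5hr, then exposed to compounds for 24hr at 37C. Viability was read in the same wells by CellTiter-Fluor fluorescence, reagent added after 23hr with a 1hr incubation.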

[5] = Caspase-3/7 induction in HepG2 cells by small molecules, qHTS assay (AID 1346978); also: nearly all actives have a fitted effect of over 15% in size
Method in brief: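 Wild-type HepG2 cells, 2,000/well, settled 5 hr at 37 C and 5% CO2, then compound-treated for 17 hr; caspase-3/7 activity read by luminescent Caspase-Glo 3/7 after 30 min at room temperature.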

[6] = Caspase-3/7 induction in CHO-K1 cells by small molecules, qHTS cell viability counter screen (AID 1346979); also: nearly all actives have a fitted effect of over 35% in size
Method in brief: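 Wild-type CHO-K1 cells were seeded at 1,500 per well, rested 5hr at 37 C, then exposed to compounds in DMSO. After 16hr, CellTiter-Fluor reagent was added and fluorescence read 1hr later as the viability measure.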

[7] = Caspase-3/7 induction in CHO-K1 cells by small molecules, qHTS assay (AID 1346980); also: nearly all actives have a fitted effect of over 15% in size
Method in brief: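 Wild-type CHO-K1 cells exposed to compounds for 17hr at 37 C, 5% CO2. Caspase-3/7 activity then measured by Caspase-Glo 3/7 luminescence after 30min at room temperature.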

[8] = Caspase-3/7 induction in HepG2 cells by small molecules, qHTS cell viability counter screen (AID 1346981); also: series mostly up to about 92 µM; nearly all actives have a fitted effect of over 30% in size
Method in brief: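 Steps: seed 2,000 HepG2 cells per well; incubate 5 hr at 37 C; pin-add compounds in DMSO; incubate 16 hr; add CellTiter-Fluor; after 1 hr at 37 C and 5% CO2, read fluorescence.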

[9] = target: Nuclear receptor subfamily 1 group I member 2 (Homo sapiens) (UniProt O75469); assay: Human pregnane X receptor (PXR) small molecule agonists, qHTS assay (AID 1346982); also: nearly all actives have a fitted effect of over 35% in size
Method in brief: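 Agonist mode qHTS: PXR-Luc HepG2 cells plated 5 hr before DMSO-dissolved compounds were pinned in, cultured 24 hr at 37 C, 5% CO2; ONE-Glo luminescence readout.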

[10] = target: Cytochrome P450 2C19 (Homo sapiens) (UniProt P33261); assay: Cytochrome P450 Family 2 Subfamily C Member 19 (CYP2C19) small molecule antagonists: luciferase reporter qHTS assay (AID 1671197); also: series mostly up to about 120 µM; nearly all actives have a fitted effect of over 65% in size
Method in brief: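 CYP2C19 P450-Glo, 1536-well qHTS. Cpd + enzyme/proluciferin substrate 10 min RT; + NADPH regen, 37C 1 h; stop with luciferin detection reagent, 20 min RT, luminescence (RLU). Pos ctrl ketoconazole.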

[11] = target: Cytochrome P450 2C9 (Homo sapiens) (UniProt P11712); assay: Cytochrome P450 Family 2 Subfamily C Member 9 (CYP2C9) small molecule antagonists: luciferase reporter qHTS assay (AID 1671198); also: nearly all actives have a fitted effect of over 50% in size; also: potency is read from the fitted curve at half-maximal effect; as to activity change, negative = inhibition: series mostly up to about 120 µM
Method in brief: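 P450-Glo proluciferin substrate with CYP2C9 enzyme; 10 min RT preincubation, then NADPH regeneration 1 h at 37C; luciferin detection reagent 20 min RT, luminescence in relative luminescence units.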

[12] = target: Cytochrome P450 1A2 (Homo sapiens) (UniProt P05177); assay: Cytochrome P450 Family 1 Subfamily A Member 2 (CYP1A2) small molecule antagonists: luciferase reporter qHTS assay (AID 1671199); also: nearly all actives have a fitted effect of over 50% in size; also: potency is read from the fitted curve at half-maximal effect; as to activity change, negative = inhibition: series mostly up to about 120 µM
Method in brief: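 Inhibition of CYP1A2 conversion of proluciferin to luciferin, detected by luminescence. Reaction run 1 h at room temperature with NADPH regeneration after brief compound preincubation.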

[13] = target: Voltage-gated inwardly rectifying potassium channel KCNH2 (Homo sapiens) (UniProt Q12809); assay: Human Ether-a-go-go-Related Gene (hERG) channel small molecule antagonists: fluorescence cell-based qHTS assay (AID 1671200); also: nearly all actives have a fitted effect of over 50% in size; also: potency is read from the fitted curve at half-maximal effect;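 as to activity change, negative = inhibition: hERG-expressing U2OS cells given a thallium stimulus after FluxOR II dye loading; series mostly up to about 77 µM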
Method in brief: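 U2OS cells expressing the channel were plated at 1000 cells/well, incubated overnight at 37 C, then loaded with FluxOR II thallium-sensitive dye for 1 h at room temperature in the dark, with a further 10 min at room temperature before stimulation.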

[14] = target: Cytochrome P450 3A4 (Homo sapiens) (UniProt P08684); assay: Cytochrome P450 Family 3 Subfamily A Member 4 (CYP3A4) small molecule antagonists: luciferase reporter qHTS assay (AID 1671201)
Method in brief: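 P450-Glo CYP3A4 system with proluciferin substrate; compounds preincubated 10 min RT with enzyme-substrate mix, then NADPH regeneration added for 1 h RT. Detection reagent 20 min, luminescence read as relative luminescence units.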

[15] = target: Nuclear receptor subfamily 1 group I member 2 (Rattus norvegicus) (UniProt Q9R1A7); assay: Rat pregnane X receptor (rPXR) activation by small molecules, qHTS assay (AID 1346983); settings: rPXR luciferase reporter cells, One-Glo luminescence, 24 h; max activation: stronger effect = higher value; also: nearly all actives have a fitted effect of over 20% in size
Method in brief: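 Cell-based rPXR activation assay: rPXR cells, 2,000 per well, rested 5hr at 37 C, then exposed to compounds in DMSO for 24 hr at 37 C. Luciferase activity read by One-Glo luminescence after 30 min at room temperature.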

[16] = target: Nuclear receptor subfamily 1 group I member 2 (Homo sapiens) (UniProt O75469); assay: CYP3A4 induction through human pregnane X receptor (PXR) by small molecules, qHTS assay (AID 1346984); also: nearly all actives have a fitted effect of over 40% in size
Method in brief: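 Steps: seed DPX-2 cells, 5 hr at 37C; pin-transfer compounds; 24 hr at 37C; add Luciferin-IPA (3uM final), 3 hr at 37C; add One-Glo, 30 min RT; read luminescence.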

[17] = target: Nuclear receptor subfamily 1 group I member 2 (Homo sapiens) (UniProt O75469); assay: Human pregnane X receptor (PXR) activation by small molecules, qHTS assay (AID 1346985); also: nearly all actives have a fitted effect of over 40% in size
Method in brief: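 DPX-2 cells (HepG2 co-transfected with a PXR response element and a CYP3A4-promoter luciferase construct) were seeded at 2,000 per well, rested 5 hr at 37C, then exposed to DMSO-dissolved compounds for 24 hr. Activation was read as luciferase luminescence.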

[18] = target: Cytochrome P450 2D6 (Homo sapiens) (UniProt P10635); assay: Cytochrome P450 Family 2 Subfamily D Member 6 (CYP2D6) small molecule antagonists: luciferase reporter qHTS assay (AID 1671196); also: nearly all actives have a fitted effect of over 50% in size; also: potency is read from the fitted curve at half-maximal effect; as to activity change, negative = inhibition: series mostly up to about 120 µM
Method in brief: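 P450-Glo format: CYP2D6 converts a proluciferin substrate to luciferin in an NADPH-driven reaction lasting 1 h at room temperature. Light output, proportional to CYP2D6 activity, reflects interference by test chemicals.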

[19] = target: Thyrotropin-releasing hormone receptor (Homo sapiens) (UniProt P34981); assay: qHTS assay to identify small molecule agonists of the thyrotropin-releasing hormone receptor (TRHR) signaling pathway (AID 1346891; calls by dose curve; also: series mostly up to about 58 µM)
Method in brief: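 TRHR-expressing HEK293 cells were plated 18 h at 37 °C/5% CO2, loaded with calcium dye 2 h at 37 °C, then given compound in DMSO; fluorescence was read kinetically for 3 min at 1 s intervals.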

[20] = target: Thyrotropin-releasing hormone receptor (Homo sapiens) (UniProt P34981); assay: qHTS assay to identify small molecule antagonists of the thyrotropin-releasing hormone receptor (TRHR) signaling pathway (AID 1346877; active = well fitted inhibition curve with a large enough effect in the repeat runs, not every such curve was filed as active; also: series mostly up to about 51 µM)
Method in brief: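 Cells (TRHR-HEK293) are plated and kept 18 h at 37 °C/5% CO2. A calcium-sensitive dye is added for 2 h, compound follows for 5 min at room temperature, and TRH is then given at 1 nM final.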
% is scaled to controls: 0 for no effect and ±100 for the full control effect.

Cytochrome P450 3A4 (Homo sapiens), sequence (P08684 whole entry, looked up): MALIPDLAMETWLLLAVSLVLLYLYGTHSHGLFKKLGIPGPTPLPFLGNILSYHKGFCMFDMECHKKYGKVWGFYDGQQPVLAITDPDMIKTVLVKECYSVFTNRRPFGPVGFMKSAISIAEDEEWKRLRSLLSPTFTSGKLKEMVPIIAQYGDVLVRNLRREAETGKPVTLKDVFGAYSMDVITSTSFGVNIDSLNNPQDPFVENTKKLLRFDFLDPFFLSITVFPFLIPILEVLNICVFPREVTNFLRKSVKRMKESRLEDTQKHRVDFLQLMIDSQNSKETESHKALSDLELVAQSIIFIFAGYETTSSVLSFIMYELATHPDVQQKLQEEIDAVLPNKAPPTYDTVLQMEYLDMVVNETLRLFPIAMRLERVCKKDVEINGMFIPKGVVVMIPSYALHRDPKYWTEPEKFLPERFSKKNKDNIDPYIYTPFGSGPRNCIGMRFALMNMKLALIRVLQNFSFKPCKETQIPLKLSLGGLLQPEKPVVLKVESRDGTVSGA
Cytochrome P450 1A2 (Homo sapiens), sequence (P05177 whole entry, looked up): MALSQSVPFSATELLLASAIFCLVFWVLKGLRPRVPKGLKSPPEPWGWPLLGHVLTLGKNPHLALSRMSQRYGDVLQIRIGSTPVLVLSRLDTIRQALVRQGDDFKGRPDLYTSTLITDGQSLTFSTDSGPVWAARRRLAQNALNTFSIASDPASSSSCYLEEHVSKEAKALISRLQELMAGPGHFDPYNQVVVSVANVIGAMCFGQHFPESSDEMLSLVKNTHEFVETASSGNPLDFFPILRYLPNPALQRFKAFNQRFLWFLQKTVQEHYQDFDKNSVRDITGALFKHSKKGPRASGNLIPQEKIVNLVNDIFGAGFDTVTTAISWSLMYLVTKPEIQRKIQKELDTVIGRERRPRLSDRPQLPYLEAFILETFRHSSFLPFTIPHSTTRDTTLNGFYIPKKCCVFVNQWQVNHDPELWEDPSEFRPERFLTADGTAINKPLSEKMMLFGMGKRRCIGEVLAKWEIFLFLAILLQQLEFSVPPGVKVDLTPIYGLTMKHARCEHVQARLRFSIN
Cytochrome P450 2C19 (Homo sapiens), sequence (P33261 whole entry, looked up): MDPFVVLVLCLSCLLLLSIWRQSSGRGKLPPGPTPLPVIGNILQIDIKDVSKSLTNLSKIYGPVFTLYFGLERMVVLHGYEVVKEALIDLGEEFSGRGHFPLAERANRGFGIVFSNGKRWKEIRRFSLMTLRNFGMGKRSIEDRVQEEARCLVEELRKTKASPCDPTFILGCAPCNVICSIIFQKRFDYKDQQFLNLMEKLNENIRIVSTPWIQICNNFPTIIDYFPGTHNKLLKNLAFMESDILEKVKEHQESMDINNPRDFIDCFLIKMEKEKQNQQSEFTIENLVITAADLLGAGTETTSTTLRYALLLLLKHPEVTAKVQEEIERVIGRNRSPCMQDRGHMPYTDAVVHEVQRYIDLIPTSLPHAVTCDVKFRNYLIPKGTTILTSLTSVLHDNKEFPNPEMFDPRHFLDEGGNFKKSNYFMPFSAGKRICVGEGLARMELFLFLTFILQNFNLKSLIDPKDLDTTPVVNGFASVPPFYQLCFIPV
Cytochrome P450 2D6 (Homo sapiens), sequence (P10635 whole entry, looked up): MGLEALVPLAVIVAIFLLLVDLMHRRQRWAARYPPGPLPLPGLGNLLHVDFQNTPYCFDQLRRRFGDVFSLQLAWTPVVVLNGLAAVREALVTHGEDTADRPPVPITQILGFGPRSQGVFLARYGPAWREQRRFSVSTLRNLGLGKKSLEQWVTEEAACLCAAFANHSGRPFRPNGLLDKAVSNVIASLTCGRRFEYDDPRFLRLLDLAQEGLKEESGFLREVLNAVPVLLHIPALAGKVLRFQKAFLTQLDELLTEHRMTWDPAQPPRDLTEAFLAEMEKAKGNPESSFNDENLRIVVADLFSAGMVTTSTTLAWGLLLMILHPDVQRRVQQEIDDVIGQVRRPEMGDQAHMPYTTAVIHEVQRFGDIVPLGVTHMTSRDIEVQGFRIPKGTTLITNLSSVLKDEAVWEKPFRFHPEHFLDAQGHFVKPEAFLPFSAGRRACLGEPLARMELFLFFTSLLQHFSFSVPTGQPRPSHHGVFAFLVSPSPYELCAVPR
Nuclear receptor subfamily 1 group I member 2 (Homo sapiens), sequence (O75469 whole entry, looked up): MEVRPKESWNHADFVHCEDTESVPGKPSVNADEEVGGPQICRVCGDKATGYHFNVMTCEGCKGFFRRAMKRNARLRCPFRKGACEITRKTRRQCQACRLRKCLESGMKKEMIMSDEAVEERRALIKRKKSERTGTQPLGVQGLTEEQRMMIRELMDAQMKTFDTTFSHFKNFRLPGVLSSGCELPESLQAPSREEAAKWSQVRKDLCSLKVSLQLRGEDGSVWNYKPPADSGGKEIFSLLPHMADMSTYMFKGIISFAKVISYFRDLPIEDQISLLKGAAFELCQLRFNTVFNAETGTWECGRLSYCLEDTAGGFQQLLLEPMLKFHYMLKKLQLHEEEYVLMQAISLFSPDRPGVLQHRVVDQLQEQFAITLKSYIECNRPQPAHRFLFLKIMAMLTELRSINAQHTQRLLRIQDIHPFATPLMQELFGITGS
Voltage-gated inwardly rectifying potassium channel KCNH2 (Homo sapiens), sequence (Q12809 whole entry, looked up): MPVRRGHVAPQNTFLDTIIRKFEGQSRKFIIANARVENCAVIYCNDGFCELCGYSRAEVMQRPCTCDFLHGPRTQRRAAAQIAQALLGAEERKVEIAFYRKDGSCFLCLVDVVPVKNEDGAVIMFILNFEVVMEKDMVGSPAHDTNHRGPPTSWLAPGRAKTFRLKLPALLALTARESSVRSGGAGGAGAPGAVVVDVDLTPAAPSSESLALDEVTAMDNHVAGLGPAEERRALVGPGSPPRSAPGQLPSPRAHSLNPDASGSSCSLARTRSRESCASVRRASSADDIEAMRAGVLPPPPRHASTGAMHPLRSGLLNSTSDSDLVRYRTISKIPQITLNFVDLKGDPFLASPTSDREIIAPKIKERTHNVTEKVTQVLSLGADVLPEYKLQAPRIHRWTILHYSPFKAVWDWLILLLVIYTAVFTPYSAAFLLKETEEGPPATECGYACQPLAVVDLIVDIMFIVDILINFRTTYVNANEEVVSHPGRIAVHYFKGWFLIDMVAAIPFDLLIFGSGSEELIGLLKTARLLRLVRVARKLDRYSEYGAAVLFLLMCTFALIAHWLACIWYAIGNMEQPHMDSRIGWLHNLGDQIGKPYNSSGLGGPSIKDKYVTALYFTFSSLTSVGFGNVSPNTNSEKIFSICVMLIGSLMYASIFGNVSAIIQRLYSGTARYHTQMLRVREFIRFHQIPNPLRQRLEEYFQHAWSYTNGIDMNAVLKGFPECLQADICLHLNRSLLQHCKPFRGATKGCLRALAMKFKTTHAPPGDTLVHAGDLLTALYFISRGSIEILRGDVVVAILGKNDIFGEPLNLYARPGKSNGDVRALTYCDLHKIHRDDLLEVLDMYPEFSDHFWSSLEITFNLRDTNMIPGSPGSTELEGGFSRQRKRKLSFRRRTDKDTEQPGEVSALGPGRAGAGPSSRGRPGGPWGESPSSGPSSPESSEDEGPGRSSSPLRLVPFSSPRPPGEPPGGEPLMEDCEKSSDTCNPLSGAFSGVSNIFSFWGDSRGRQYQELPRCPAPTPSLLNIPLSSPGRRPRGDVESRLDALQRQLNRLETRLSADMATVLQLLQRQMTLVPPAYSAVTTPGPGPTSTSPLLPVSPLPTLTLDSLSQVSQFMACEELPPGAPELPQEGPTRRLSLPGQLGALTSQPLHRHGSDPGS
Cytochrome P450 2C9 (Homo sapiens), sequence (P11712 whole entry, looked up): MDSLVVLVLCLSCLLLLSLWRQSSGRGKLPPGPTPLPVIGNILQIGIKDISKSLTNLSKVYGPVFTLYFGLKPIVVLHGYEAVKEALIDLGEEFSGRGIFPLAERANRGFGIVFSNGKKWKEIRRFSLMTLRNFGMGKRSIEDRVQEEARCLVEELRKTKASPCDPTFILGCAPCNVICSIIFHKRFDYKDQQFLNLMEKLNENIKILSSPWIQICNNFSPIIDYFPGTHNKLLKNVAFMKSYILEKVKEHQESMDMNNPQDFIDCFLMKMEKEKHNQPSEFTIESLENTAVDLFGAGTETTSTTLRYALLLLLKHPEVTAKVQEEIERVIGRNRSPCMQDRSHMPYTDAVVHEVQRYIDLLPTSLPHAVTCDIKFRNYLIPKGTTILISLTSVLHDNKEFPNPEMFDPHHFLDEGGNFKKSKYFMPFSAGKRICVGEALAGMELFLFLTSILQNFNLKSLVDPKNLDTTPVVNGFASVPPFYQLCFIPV
Thyrotropin-releasing hormone receptor (Homo sapiens), sequence (P34981 whole entry, looked up): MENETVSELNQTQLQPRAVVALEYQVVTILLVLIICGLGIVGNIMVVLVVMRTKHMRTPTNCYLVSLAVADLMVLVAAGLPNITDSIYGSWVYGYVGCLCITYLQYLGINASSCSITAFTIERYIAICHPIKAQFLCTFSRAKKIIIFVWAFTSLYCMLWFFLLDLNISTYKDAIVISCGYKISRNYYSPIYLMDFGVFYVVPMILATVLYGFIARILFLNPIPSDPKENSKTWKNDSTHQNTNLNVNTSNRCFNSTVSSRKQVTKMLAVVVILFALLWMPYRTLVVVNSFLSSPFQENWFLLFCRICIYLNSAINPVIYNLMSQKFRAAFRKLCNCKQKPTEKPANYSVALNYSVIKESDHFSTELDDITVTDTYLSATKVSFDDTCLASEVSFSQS
Nuclear receptor subfamily 1 group I member 2 (Rattus norvegicus), sequence (Q9R1A7 whole entry, looked up): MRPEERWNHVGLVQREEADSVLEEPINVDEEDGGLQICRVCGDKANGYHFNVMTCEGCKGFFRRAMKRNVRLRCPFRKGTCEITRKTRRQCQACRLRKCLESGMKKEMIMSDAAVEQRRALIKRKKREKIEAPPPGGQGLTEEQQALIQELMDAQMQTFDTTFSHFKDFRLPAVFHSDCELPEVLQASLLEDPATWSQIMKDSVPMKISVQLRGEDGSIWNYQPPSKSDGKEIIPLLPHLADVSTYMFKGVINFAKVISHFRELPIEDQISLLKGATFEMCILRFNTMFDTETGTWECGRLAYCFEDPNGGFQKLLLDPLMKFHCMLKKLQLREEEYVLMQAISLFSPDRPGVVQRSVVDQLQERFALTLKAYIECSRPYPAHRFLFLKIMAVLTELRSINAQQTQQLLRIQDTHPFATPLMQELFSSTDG

Cc1ccc(C(=O)C(=O)O)cc1C
active: Potency [12] 30.9 µM
inactive: outcome [1] | outcome [2] | outcome [3] | Potency [4] | outcome [5] | Potency [6] | outcome [7] | Potency [8] | Potency [9] | Potency [10] | Potency [11] | Potency [13] | Potency [14]

O=c1cc(O)c(Cl)c[nH]1
inactive: outcome [1] | outcome [2] | outcome [3] | Potency [4] | Potency [6] | outcome [7] | Potency [8] | max activation [15] -3.03% | outcome [16] | Potency [17] | Potency [18] | Potency [10] | Potency [11] | Potency [12] | Potency [13] | Potency [14]

CCCCCCCCCCCCCCCCI
inactive: viability change, negative = cytotoxic [1] -2.44% [at 15.8 µM] | activity change, negative = cytotoxicity [2] 0.0425% [at 15.8 µM] | activation [3] 1.65% [at 15.8 µM] | activity change, negative = cytotoxicity [4] 1.52% [at 19 µM] | caspase activation [5] 0.99% [at 19 µM] | activity change, negative = cytotoxicity [6] 4.85% [at 19 µM] | caspase-3/7 activation [7] -0.405% [at 19 µM] | activity change, negative = cytotoxicity [8] 7.09% [at 19 µM] | activity change, negative = inhibition [18] -2.1% [at 23.6 µM] | activity change, negative = inhibition [10] -28.1% [at 23.6 µM] | activity change, negative = inhibition [11] -1.09% [at 23.6 µM] | activity change, negative = inhibition [12] -13.6% [at 23.6 µM] | activity change, negative = inhibition [13] 0.683% [at 15.8 µM] | activity change, negative = inhibition [14] -0.102% [at 23.6 µM]

CC(=O)OC(C)(C)Cc1ccccc1
inactive: outcome [1] | outcome [2] | outcome [3] | Potency [4] | outcome [5] | Potency [6] | outcome [7] | Potency [8] | Potency [18] | Potency [10] | Potency [11] | Potency [12] | Potency [13] | Potency [14]

NC(=O)C1(N2CCCCC2)CCN(CCCC(=O)c2ccc(F)cc2)CC1
active: Potency [18] 4.9 µM
inactive: outcome [1] | outcome [2] | outcome [3] | Potency [4] | outcome [7] | Potency [9] | max activation [15] 0.444% | Potency [17] | Potency [12] | Potency [14]

CCCCCCCCCCC
active: Potency [11] 79.6 µM
inactive: outcome [1] | outcome [2] | outcome [3] | Potency [4] | outcome [5] | Potency [6] | outcome [7] | Potency [9] | Potency [18] | Potency [10] | Potency [13] | Potency [14]

C1=C\CC/C=C\CC/1
inactive: outcome [1] | outcome [2] | outcome [3] | Potency [4] | outcome [5] | Potency [6] | outcome [7] | Potency [8] | Potency [9] | Potency [10] | Potency [11] | Potency [12] | Potency [13] | Potency [14]

CC(C)COC(=O)CC(C(=O)OCC(C)C)S(=O)(=O)O (stereo not drawn)
active: Potency [11] 31.7 µM
inactive: outcome [1] | outcome [2] | outcome [3] | Potency [4] | outcome [5] | Potency [6] | outcome [7] | Potency [18] | Potency [10] | Potency [12] | Potency [13] | Potency [14]

Cc1cccc(Nc2ccncc2S(=O)(=O)NC(=O)NC(C)C)c1
inactive: outcome [1] | outcome [2] | outcome [3] | Potency [4] | outcome [5] | outcome [7] | max activation [15] -0.7% | Potency [17] | Potency [18] | Potency [13]

COC(/C=C(\C)CCC=C(C)C)OC
inactive: outcome [1] | outcome [2] | outcome [3] | Potency [4] | outcome [5] | outcome [7] | Potency [8] | Potency [9] | Potency [18] | Potency [11] | Potency [13] | Potency [14]

O=C(CN1CCN(Cc2ccc3c(c2)OCO3)CC1)N1c2ccccc2Sc2ccccc21
inactive: outcome [1] | outcome [2] | outcome [3] | Potency [4] | outcome [5] | Potency [6] | outcome [7] | max activation [15] 6.39% | outcome [16] | Potency [12]
active: Potency [18] 0.55 µM | Potency [13] 4.77 µM

Cc1nc2ccccc2c(=O)o1
inactive: outcome [1] | outcome [2] | outcome [3] | Potency [4] | outcome [7] | Potency [9] | Potency [13] | Potency [14]

NS(=O)(=O)c1ccc(Cl)c(S(N)(=O)=O)c1
inactive: outcome [1] | outcome [2] | outcome [19] | Potency [4] | outcome [5] | Potency [6] | outcome [7] | Potency [9] | max activation [15] -3.93% | outcome [16] | Potency [17] | Potency [11] | Potency [12] | Potency [13] | Potency [14]

CCC1Nc2cc(Cl)c(S(N)(=O)=O)cc2S(=O)(=O)N1 (stereo not drawn)
inactive: outcome [1] | outcome [2] | Potency [4] | outcome [5] | Potency [6] | outcome [7] | Potency [8] | Potency [9] | max activation [15] -2.65% | outcome [16] | Potency [17] | Potency [10] | Potency [11] | Potency [13] | Potency [14]

CC(=O)OC(C(=O)c1ccccc1)c1ccccc1 (stereo not drawn)
active: Potency [18] 35.7 µM | Potency [12] 40.1 µM
inactive: outcome [1] | outcome [2] | Potency [4] | outcome [5] | Potency [6] | outcome [7] | Potency [8] | Potency [13] | Potency [14]

CCC(C)(C)C1CCC(=O)CC1
inactive: outcome [1] | outcome [2] | Potency [4] | outcome [5] | outcome [7] | Potency [8] | Potency [9] | Potency [18] | Potency [10] | Potency [12] | Potency [13] | Potency [14]

O=S(=O)(O)c1cc(O)ccc1O
inactive: outcome [1] | outcome [2] | outcome [20] | outcome [19] | Potency [4] | outcome [5] | Potency [6] | outcome [7] | Potency [13]
